About 100 (7.1%) of roughly 1,400 compounds were called active. A selection follows. Potency and affinity values are given separately. A number with no mark means an inactive call. The rule behind the calls is not given here.

A short description of this assay: Vero cell toxicity, dose response, cytotoxicity control, plate reader, cherry-pick samples (AID 687020).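 Note: compounds incubated with cells for three days before luminescence read.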 The conditions noted are these: Vero cells toxicity; series mostly up to 19.5 µM; activity change, negative = toxicity: at the top concentration.
Regarding `Cc1noc(C)c1NC(=O)N(C)C[C@H]1OCCCC[C@H](C)Oc2ccc(NC(=O)NC(C)C)cc2C(=O)N([C@H](C)CO)C[C@@H]1C`, the “activity change, negative = toxicity” value is -12.9%. Consider `CCOC(=O)c1cn(CC)c2cc3c(cc2c1=O)OCO3`, for which the “activity change, negative = toxicity” value is -2.25%.

`Cc1ccc(NC(=O)c2cc(-c3cc(Cl)ccc3C)n[nH]2)cc1NS(C)(=O)=O`: the “activity change, negative = toxicity” value was 9.63%. The same measure for `O=C(NCc1ccccc1)[C@H]1CCCN1C(=O)[C@@H]1CCCN1C(=O)c1ccc(Cl)cc1Cl`: -23.7%; for `O=C(NCc1ccccc1)c1ccccc1`: -0.227%; for `Cc1noc(C)c1NC(=O)Nc1cccc2c1O[C@@H](CN(C)S(=O)(=O)c1ccc(F)cc1)[C@@H](C)CN([C@@H](C)CO)C2=O`: -3.08%. As for `C=CCOc1ccccc1CNn1c(C)n[nH]c1=S`, the “activity change, negative = toxicity” value was -9.09%.

Take `Fc1ccc(CNC2CCN(Cc3ccccc3)CC2)cc1`: the “activity change, negative = toxicity” value was 0.52%. On to `CN(Cc1ccccc1)C(=O)c1nc[nH]c1C(=O)N1CCN(C(=O)OC(C)(C)C)CC1`, for which the “activity change, negative = toxicity” value is -6.81%.

Consider `COC(=O)C[C@H]1CC[C@H]2[C@@H](COc3ccc(NC(=O)c4cnccn4)cc3C(=O)N2C)O1`, for which the “activity change, negative = toxicity” value is 1.66%. The same measure for `CCCCOc1ccc(C(=O)NCCOc2cccc(OC)c2)cc1`: -4.01%. Then `CS(=O)(=O)NCc1ccc(C(=O)NCCOc2ccccc2)cc1`, with 2.03%; and `Cc1c(Cl)cccc1NC(=O)CNC(=O)C1CC(=O)N(C2CCCC2)C1` (centres undefined), with -10.4%; and `Cc1noc(C)c1NC(=O)Nc1ccc2c(c1)C(=O)N([C@@H](C)CO)C[C@H](C)[C@@H](CN(C)C(=O)CCCN(C)C)OCCCC[C@@H](C)O2`, with -1.38%. The same measure for `CN(C)CCCNC(=O)OC1CC2CC1[C@H]1CCCCN1C2=O` (some centres undefined): -2.19%; for `CCCNC(=O)OC1CC2CC1[C@H]1CCCCN1C2=O` (some centres undefined): 2.02%.

In the case of `O=C(NCc1ccccn1)C(=O)NCC1OCCN1S(=O)(=O)c1ccc(Br)cc1` (centres undefined), the “activity change, negative = toxicity” value is -6.28%. For `COc1ccc(Cl)cc1NC(=O)CN(C)C(=O)C1COc2ccccc2O1` (centres undefined), the “activity change, negative = toxicity” value was -15.1%. Then `Cc1noc(C)c1S(=O)(=O)Nc1ccc2c(c1)C(=O)N([C@@H](C)CO)C[C@@H](C)[C@H](CN(C)C(=O)Nc1ccccc1)OCCCC[C@@H](C)O2`, with -5.09%; and `Cc1cc(C)n2c(Nc3ccc4c(c3)OCCO4)c(CC(C)C)nc2n1`, with -21.1%; and `Cc1cc(C)n2c(NC3CCCCC3)c(-c3ccccn3)nc2n1`, with -7.23%. Then `Cc1ccc(S(=O)(=O)N2CCN(C(=O)C(O)c3ccccc3)CC2)cc1` (centres undefined), with -18.2%; and `COC(=O)C[C@@H]1OC[C@H](Cc2ccccc2)N1S(=O)(=O)c1ccc(C)cc1`, with -39.2%. Then `Cc1ccc(S(=O)(=O)N2CCN(C(=O)COC(=O)Cc3ccc(Cl)cc3)CC2)c(C)c1`, with -17.2%. Turning to `COc1ccc(C(C(=O)NCc2ccccc2)n2c(-c3ccncc3)nc3ccccc32)cc1` (centres undefined), the “activity change, negative = toxicity” value was -13%.

For the compound `CN(C)c1ccc(CNS(=O)(=O)c2ccc3c(c2)C(C)(C)C(=O)N3C)cc1`, the “activity change, negative = toxicity” value was -30.9%. The same measure for `C[C@H]1CCCCO[C@H](CN(C)S(=O)(=O)c2ccc(Cl)cc2)[C@@H](C)CN([C@@H](C)CO)C(=O)c2cc(NC(=O)Cc3ccccc3)ccc2O1`: -3.01%; for `COc1ccccc1CCNS(=O)(=O)CCNC(=O)c1ccc2c(c1)OCO2`: -4.31%; for `COc1ccc(C2=Nn3c(nnc3-c3ccccc3Cl)SC2)cc1OCC1CC1`: -15.7%. The same measure for `COc1ccc(OC)c(S(=O)(=O)N2CCN(c3c(C)cccc3C)CC2)c1`: -9.78%.

Turning to `COc1ccc(-c2cnc3c(NC(C)=O)cc(-c4ccccc4OC)cn23)cc1OC`, the “activity change, negative = toxicity” value was 0.032%. On to `CCCNC(=O)N1C[C@H](O)COC[C@@H]2O[C@@H](CC(=O)N3CCOCC3)CC[C@H]21`, for which the “activity change, negative = toxicity” value is -2.31%.

As for `COc1ccc(C(C)(NC(C)=O)c2nc(-c3cccc(F)c3)cs2)cc1` (centres undefined), the “activity change, negative = toxicity” value was -2.95%. Then `O=C(CCc1nc2ccccc2c(=O)[nH]1)N1CCCc2ccccc21`, with -7.68%. Regarding `C[C@@H]1CN([C@@H](C)CO)C(=O)c2cc(C#CCc3ccccc3)cnc2O[C@@H]1CN(C)C(=O)C1CCOCC1`, the “activity change, negative = toxicity” value is 2.03%. The same measure for `c1ccc(-c2csc(-c3ccc(-c4csnn4)cc3)n2)cc1`: -16.9%. Turning to `O=C(NCC1CC1)C1(S(=O)(=O)c2ccccc2)CC=CC1`, the “activity change, negative = toxicity” value was 3.88%. On to `CCOC(=O)CN1CC23C=CC(O2)C(C(=O)NCCc2ccccc2)C3C1=O` (centres undefined), for which the “activity change, negative = toxicity” value was -11%.

With `CCOC(=O)N1CCN(Cc2nc3cc(NC(=O)CC)ccc3n2CC)CC1`, the “activity change, negative = toxicity” value is -25.9%. Then `COc1cc(NC(C)=O)c2ncccc2c1Br`, with -17.8%. Then `COc1ccc(CN2CCC[C@]3(N[C@H](c4ccc(OC)cc4)[C@@H]4C(=O)N(C)C(=O)[C@@H]43)C2=O)cc1`, with -3.12%. The same measure for `O=C(O)CNC(=O)c1ccc(NS(=O)(=O)c2ccc3ccccc3c2)cc1`: -5.7%. For `Cc1cc(Br)ccc1NC(=O)CN(C)C(=O)COc1cccc2c1OC(C)(C)C2`, the “activity change, negative = toxicity” value is -22.1%. The same measure for `O=C1N2CCCCC1(c1ccccc1)CCCC2`: -13.6%; for `COCCCN1C(=O)C(CC(=O)NC2CCCCC2)CC(C(=O)N(C(C)C)C(C)C)=C1C` (centres undefined): -16.2%. Then `COc1ccc(N(CC(=O)N2CCN(C)CC2)S(=O)(=O)c2cc(C)ccc2OC)cc1Cl`, with -25.7%. Take `O=C(Nc1ccc(S(=O)(=O)NC2=NCCCCC2)cc1)c1cccs1`: the “activity change, negative = toxicity” value was -6.51%. Then `COc1ccc(-c2ccccc2)cc1NC(=O)c1cccs1`, with -35%. Then `CC(C)NC(=O)N(C)C[C@@H]1Oc2ccc(NC(=O)Cc3cn(C)c4ccccc34)cc2C(=O)N([C@@H](C)CO)C[C@H]1C`, with 9.26%. Then `OC(COC(c1ccc(Cl)cc1)c1ccc(Cl)cc1)CN1CCN(c2ccccn2)CC1` (centres undefined), with -12.4%. Consider `CCN(CC)c1ccc(/C=N/N2C(=O)c3ccccc3C2=O)c(O)c1`, for which the “activity change, negative = toxicity” value was 1.43%. The same measure for `CCc1ccccc1OCC(=O)NNCC(=O)Nc1cccc(C#N)c1`: -25.6%. As to `COc1cccc(NC(=O)CCN2C(=O)C3CC=CCC3C2=O)c1` (centres undefined), the “activity change, negative = toxicity” value is -2.23%. The same measure for `CC(=O)N1[C@H](CO)[C@@H](c2ccc(-c3cccc(F)c3)cc2)[C@H]1CNC(=O)C1CC1`: 1.3%; for `COc1ccc([C@H]2C[C@@H](n3cc(C4CC4)nn3)[C@H](O)CN2Cc2cccs2)cc1`: -10.8%; for `COc1ccc(C(=O)N2CCCCC2c2cc(C(=O)NCc3cccnc3)no2)cc1` (centres undefined): -22.5%.

Consider `C[C@H](NC(=O)C1CCN(S(=O)(=O)c2ccccc2)CC1)C(=O)NCc1cccnc1`, for which the “activity change, negative = toxicity” value was -1.95%.

For `CC(C)[C@H](NC(=O)c1cccs1)C(=O)N1CCC[C@H]1C(=O)NCc1ccccc1`, the “activity change, negative = toxicity” value is 1.98%.

In the case of `O=C(Nc1ccc2c(c1)CCC2)c1ccccc1`, the “activity change, negative = toxicity” value is -24.3%.

Values taken from PubChem BioAssay AID687020 (Broad Institute, 2013).
